The full ranking holds about 18,000 sequences; the median of “log2 normalized intensity” is about 0.39, and the highest 2% start at about 6.6. The sample as a whole holds a higher share of the highest values than the screen did.

The target in this assay is T1, HNF4alpha2 (COS-7 nuclear extract) (Homo sapiens, UniProt P41235 1-474).
T1 sequence: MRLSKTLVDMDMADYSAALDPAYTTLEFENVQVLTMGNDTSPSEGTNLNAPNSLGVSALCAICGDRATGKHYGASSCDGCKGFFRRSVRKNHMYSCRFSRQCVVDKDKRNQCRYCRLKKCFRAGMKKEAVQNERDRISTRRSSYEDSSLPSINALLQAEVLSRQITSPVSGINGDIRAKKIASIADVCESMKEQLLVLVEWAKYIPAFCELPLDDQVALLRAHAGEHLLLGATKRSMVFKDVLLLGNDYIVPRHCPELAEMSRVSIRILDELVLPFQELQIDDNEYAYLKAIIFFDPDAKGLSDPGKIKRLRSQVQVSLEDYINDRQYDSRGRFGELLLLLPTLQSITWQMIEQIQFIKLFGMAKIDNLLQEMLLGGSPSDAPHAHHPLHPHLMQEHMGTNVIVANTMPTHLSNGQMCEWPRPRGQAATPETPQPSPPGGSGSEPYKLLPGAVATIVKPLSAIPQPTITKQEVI
Briefly: protein-binding microarray; COS-7 nuclear extract on double-stranded Agilent 4x180k PBM; binding buffer, salt, pH and temperature not given in the material; high values mean tight binding. The note with it: chain copies: 2; label: 3' end of strand 1 on the slide; dsDNA, one strand shown. An outline of the steps:
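A custom Agilent SurePrint G3 4x180k array, spotted in quadruplicate with ~44,000 test sequences as ~60-nt oligonucleotides made double-stranded, was incubated with nuclear extracts. The extracts came from COS-7 cells transiently transfected by CaPO4 with a human HNF4α isoform expression vector. Bound HNF4α was imaged on an Agilent G2565CA scanner at 2-µm resolution, and the binding signal was taken as Agilent software's background-corrected, normalized gProcessedSignal.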
Take “CCAGTTTTCCCAAAGGAGCTTTATTGGTTCGCCTAGGGAGATTAGAGTATCGGTCGA”: the binding signal worked out at 1.5 log2 normalized intensity. In the case of “CCCTCCTCCTTTTTTTCCCCTCCCTCAGCTGCCTAGGGAGATTAGAGTATCGGTCGA”, the binding signal is 3.64 log2 normalized intensity. Under “TGGGCACTGTCCTAGGTGCTGAAGATGCAAGCCTAGGGAGATTAGAGTATCGGTCGA” stands -0.724 log2 normalized intensity. Under “AAGATTTATCAGGTCTTTCTTTCAGAACAGGCCTAGGGAGATTAGAGTATCGGTCGA” stands 0.622 log2 normalized intensity; under “CCCTAATTACATATTAACCTTTGCCCCAGCGCCTAGGGAGATTAGAGTATCGGTCGA”, 6.63 log2 normalized intensity; under “CCCTCAGCAACTGCAAGGCTGACCCGTGAAGCCTAGGGAGATTAGAGTATCGGTCGA”, 1.4 log2 normalized intensity. Under “AGGAGATGTGGTGGACTTTAACGACCTTTGGCCTAGGGAGATTAGAGTATCGGTCGA” stands 4.66 log2 normalized intensity; under “AAAAAATTACTGACCCTTGCACTGTAAGATGCCTAGGGAGATTAGAGTATCGGTCGA”, 3.49 log2 normalized intensity. As for “ACACCGTATCATCAAACCTGTTATTTGCGCGCCTAGGGAGATTAGAGTATCGGTCGA”, the binding signal came out at 1.25 log2 normalized intensity. For the sequence “CAAATGAATAATCCCCTCCTGGACTTTGGTGCCTAGGGAGATTAGAGTATCGGTCGA”, the binding signal was found to be 4.73 log2 normalized intensity. To “TTCCCTTGGAATGCCAGATGACCTTTGCCCGCCTAGGGAGATTAGAGTATCGGTCGA” belongs 9.88 log2 normalized intensity; to “TAGGTTTGTGAGTCCAAAGGTCAGCCGGGGGCCTAGGGAGATTAGAGTATCGGTCGA”, 7.74 log2 normalized intensity; to “GGACCGCAGGGGGCTCCCGGACCCTGACTCGCCTAGGGAGATTAGAGTATCGGTCGA”, 0.458 log2 normalized intensity. To “CCTCTTGCGTGTTATCTATGGAACATGGACGCCTAGGGAGATTAGAGTATCGGTCGA” belongs 2.24 log2 normalized intensity; to “CCTTTCCCCGCCCCGCGTCCGTGCACCCTTGCCTAGGGAGATTAGAGTATCGGTCGA”, 4.42 log2 normalized intensity. Under “CCTCGAGGCAACCTTTGACCTGGTACTATGGCCTAGGGAGATTAGAGTATCGGTCGA” stands 6.02 log2 normalized intensity; under “TCTGCACAAAATACAAGTCGTAAAGACCTTGCCTAGGGAGATTAGAGTATCGGTCGA”, 0.709 log2 normalized intensity; under “GCCACCTTGGTGAGAGATTAAACATGCTCTGCCTAGGGAGATTAGAGTATCGGTCGA”, 0.469 log2 normalized intensity. Turning to “GGAATGAGCAGGAACCTTGTGGTGGTGAAAGCCTAGGGAGATTAGAGTATCGGTCGA”, the binding signal was found to be 1.01 log2 normalized intensity. To “AGAAAACACAGAGATCTGATCAAAGGTCATGCCTAGGGAGATTAGAGTATCGGTCGA” belongs 5.9 log2 normalized intensity. Under “CTGGGAAGATTAAGGAAGGAAGGTGCTTATGCCTAGGGAGATTAGAGTATCGGTCGA” stands -0.85 log2 normalized intensity; under “TCCCTTTGATATTTATCAAGATGAACTTTGGCCTAGGGAGATTAGAGTATCGGTCGA”, 4.93 log2 normalized intensity. Take “AGATCCGAAGTCTAGGACGTTATCAGCAGGGCCTAGGGAGATTAGAGTATCGGTCGA”: the binding signal was found to be 0.0613 log2 normalized intensity. Under “TAATTGCCCTTTGCCCTTTGCCCAACCCTCGCCTAGGGAGATTAGAGTATCGGTCGA” stands 7.02 log2 normalized intensity. For “TGCTTGGAATGCTATTTGCATTGACACAACGCCTAGGGAGATTAGAGTATCGGTCGA”, the binding signal is 0.296 log2 normalized intensity. To “TATGAGAGAGAGAGAGAGGTGGGCAAAGGTGCCTAGGGAGATTAGAGTATCGGTCGA” belongs 1.53 log2 normalized intensity; to “CCACATTCTGAGACTAAAGAGTACACAAAGGCCTAGGGAGATTAGAGTATCGGTCGA”, -0.922 log2 normalized intensity.

Turning to “CTGGCATCTGGTCAGGGGTCAAGAAGCTCTGCCTAGGGAGATTAGAGTATCGGTCGA”, the binding signal worked out at 2.21 log2 normalized intensity. As to “ACTCATTTCACATTGGTGCCCTTTGCCTTTGCCTAGGGAGATTAGAGTATCGGTCGA”, the binding signal came out at 3.97 log2 normalized intensity. Under “GTCACCCTCCCCGCCACCCCCCAGAGGGCCGCCTAGGGAGATTAGAGTATCGGTCGA” stands 6.08 log2 normalized intensity. Under “AACTAGCAACTTGGACCTTGATAGGAGTTAGCCTAGGGAGATTAGAGTATCGGTCGA” stands 2.88 log2 normalized intensity; under “GAGGCTCAGACCTGACCTTTGGATTCCCAGGCCTAGGGAGATTAGAGTATCGGTCGA”, 6.53 log2 normalized intensity; under “CCTAAAATTGACCTTTGATCACTCATGGGCGCCTAGGGAGATTAGAGTATCGGTCGA”, 8.21 log2 normalized intensity. Under “TGCCCTGGACATATTTGTCTTCCTATCTCCGCCTAGGGAGATTAGAGTATCGGTCGA” stands 0.887 log2 normalized intensity; under “TCAGCCTTCTCCGCGGCGGGCCCTCGACCTGCCTAGGGAGATTAGAGTATCGGTCGA”, -0.582 log2 normalized intensity.

On to “TTACTATAGGTTCTACTCTCCCCAGTTCAAGCCTAGGGAGATTAGAGTATCGGTCGA”, for which the binding signal was 3.24 log2 normalized intensity. To “GCCAGCCAGGGCCACCCATCAGTGGACTTTGCCTAGGGAGATTAGAGTATCGGTCGA” belongs 6.63 log2 normalized intensity. To “GGTGAACTTTGAGACTATCCTTGGACCGCAGCCTAGGGAGATTAGAGTATCGGTCGA” belongs 2.51 log2 normalized intensity; to “AGTCATGTCTTCATGCTTTCAGCCTCTCTGGCCTAGGGAGATTAGAGTATCGGTCGA”, 0.358 log2 normalized intensity; to “TTATCATGTGGTATTAACATGTAAATATGAGCCTAGGGAGATTAGAGTATCGGTCGA”, 1.69 log2 normalized intensity. Consider “TCAGCCTTAACTCAAAAGGCCAAAGTCCAAGCCTAGGGAGATTAGAGTATCGGTCGA”, for which the binding signal worked out at 8.38 log2 normalized intensity. As for “GGCAGATATGAAAGAGCCATGGACTGCTGAGCCTAGGGAGATTAGAGTATCGGTCGA”, the binding signal turned out to be -0.302 log2 normalized intensity.

Turning to “AGGGATTGTTTAGGTACAAAGTCCATTGGAGCCTAGGGAGATTAGAGTATCGGTCGA”, the binding signal turned out to be 7.7 log2 normalized intensity. Under “TGACAAGCAAACACAAACTATGACCTTTGAGCCTAGGGAGATTAGAGTATCGGTCGA” stands 8.49 log2 normalized intensity; under “GGGAGGAGGGCAACCTTTGAACTGGGTCTTGCCTAGGGAGATTAGAGTATCGGTCGA”, 4.09 log2 normalized intensity; under “CAGATGGATTGATAGACTTATCTCAGCCTGGCCTAGGGAGATTAGAGTATCGGTCGA”, -0.761 log2 normalized intensity. Take “CTGCCAAATATTGGGCAATGCTAGGTCTTTGCCTAGGGAGATTAGAGTATCGGTCGA”: the binding signal amounted to -0.788 log2 normalized intensity. Turning to “AATCCCTTAGGCTTTTGCACTTTACTCAGAGCCTAGGGAGATTAGAGTATCGGTCGA”, the binding signal was 3.14 log2 normalized intensity. With “CCCAGGTACGGAGGACAGCCACCCGTGCTTGCCTAGGGAGATTAGAGTATCGGTCGA”, the binding signal stood at -0.928 log2 normalized intensity. To “CTGATCAAAGGTCATTGGTATTGATAGCGCGCCTAGGGAGATTAGAGTATCGGTCGA” belongs 4.8 log2 normalized intensity; to “TTTCTGTAAAGCTTTATTTTGGGGCTGTATGCCTAGGGAGATTAGAGTATCGGTCGA”, 0.324 log2 normalized intensity; to “CCTTTGGACTGTCCTTTGCTAGATTCTTTCGCCTAGGGAGATTAGAGTATCGGTCGA”, 2.01 log2 normalized intensity.

Values taken from paper PMC10726135, “HNF4α isoforms regulate the circadian balance between carbohydrate and lipid metabolism in the liver”.
